Measurements reported in paper PMC5540273 (PLoS ONE, 2017).

Key:
Details in all cases: concentration: 1 μM, replicates: in singlicate; n = 1
[1] = test system: MAP3K4
[2] = test system: MAP4K2
[3] = test system: MAP4K3
[4] = test system: MAP4K4
[5] = test system: MAP4K5
[6] = test system: MAPKAPK2
[7] = test system: MAPKAPK5
[8] = test system: MARK1
[9] = test system: MARK2
[10] = test system: MARK3
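Further: KINOMEscan kinase panel screen.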

SMILES	%Inh [1] [%]	%Inh [2] [%]	%Inh [3] [%]	%Inh [4] [%]	%Inh [5] [%]	%Inh [6] [%]	%Inh [7] [%]	%Inh [8] [%]	%Inh [9] [%]	%Inh [10] [%]
CCc1ccc(-c2ccc3c(c2)-c2nn(C)cc2S(=O)(=O)N3C)cc1	1	0	0	19	22	0	0	24	0	0
COc1cc(OC)cc(-c2cc3cnc(N)nc3nc2NC(=O)NC(C)(C)C)c1	32	0	0	0	0	0	0	0	8	0
Cc1nc(N(C)[C@H]2CN(C(=O)CC#N)CC[C@H]2C)c2cc[nH]c2n1	12	1	0	0	0	0	10	9	0	0
Cc1cccc(-c2cc(-c3c[nH]nc3-c3ccccn3)ccn2)c1 [GW679395]	13	0	0	0	0	17	0	0	0	0
O=c1cc(N2CCOCC2)nc2n(Cc3ccc(F)c(Cl)c3)ccn12 [GSK2297099]	25	0	0	0	0	2	0	0	0	0
Cc1cccc(-c2nc(Nc3ccc4c(cnn4C)c3)c3ccccc3n2)n1 [GW876731]	10	0	0	0	0	0	0	12	0	34
CCC(=O)c1c(-c2ccccc2)c2cc(Cl)ccc2c(=O)n1Cc1cc(S(C)(=O)=O)n(CC(F)F)n1	9	0	0	0	0	0	5	0	1	0
CCC(=O)c1c(-c2ccccc2)c2cc(Cl)ccc2c(=O)n1Cc1cc(S(C)(=O)=O)n(CCC(C)(C)O)n1	14	0	0	0	18	23	20	0	15	18
C[C@@H]1CC[C@H](C(=O)NC2CCCCC2)CN1c1cc(-c2ccc3c(N)n[nH]c3c2)nc(N)n1 [GSK2291363]	28	0	0	7	0	0	0	3	3	0
Cc1nnc(-c2ccc3ncn(-c4ccc(S(C)=O)cc4)c3c2)o1 (stereo not shown)	16	100	0	0	0	11	0	0	0	2
COc1cc2ncn(-c3cc(OCCCc4ccccc4)c(C(N)=O)s3)c2cc1OC [GSK205189]	16	0	0	14	39	7	0	0	0	0
CN1C(=O)C(Nc2ccccc2)=C(c2ccccc2)C1=O [SB-300079]	0	0	0	0	0	0	0	10	0	23
CCC(=O)c1c(-c2ccccc2)c2cc(Cl)ccc2c(=O)n1Cc1ccc(C(=O)O)cc1	0	12	0	0	0	0	17	0	3	0
O=C1NC(=O)C(c2ccccc2)=C1Nc1cccc(O)c1 [SB-390534]	24	26	0	1	0	27	20	3	9	22
Cc1ccc(Oc2ccc(Nc3ncnc4cc[nH]c34)cc2C)cn1	6	0	0	0	0	0	30	20	4	3
CCc1nc(-c2cccc(C)c2)c(-c2ccncc2)s1	0	0	0	17	0	0	0	0	11	0
CCn1c(-c2nonc2N)nc2ccccc21 [SB-693162/GW549034]	0	4	0	0	0	0	33	0	25	0
O=C(Nc1n[nH]c2nc(-c3ccccc3)c(Cl)cc12)C1CC1 [SB-734909]	5	0	15	1	9	22	0	30	0	0
COC(=O)c1c(-c2ccccc2)c2cc(C)ccc2c(=O)n1Cc1ccccc1	2	0	0	0	0	24	0	0	17	0
Cc1ccccc1COc1cc(-n2cnc3cc(Cl)ccc32)sc1C(N)=O [GW813349]	20	0	0	12	20	0	0	0	0	14
O=C(NCCNc1ccnc(Nc2ccc(F)cc2)n1)Nc1ccc2c(c1)OCO2 [GSK1379882]	24	0	0	0	0	0	0	0	0	0
CCC(=O)c1c(-c2ccccc2)c2cc(Cl)ccc2c(=O)n1Cc1cc(S(C)(=O)=O)n(CC(N)=O)n1	0	0	0	0	0	0	0	0	0	6
COc1cc2nccc(Nc3cccc(Oc4ccccc4)c3)c2cc1OC.Cl [GW284543]	0	0	0	0	0	15	0	0	8	31
COc1ccc(-n2cnc3c(N)ncnc32)cc1 [SKF-97236]	0	22	0	17	19	15	0	15	0	0

SMILES	%Inh [1] [%]	%Inh [2] [%]	%Inh [3] [%]	%Inh [4] [%]	%Inh [5] [%]	%Inh [6] [%]	%Inh [7] [%]	%Inh [8] [%]	%Inh [9] [%]	%Inh [10] [%]
CN1C(=O)C(Nc2cc(Cl)c(O)c(Cl)c2)=C(c2ccc(Cl)cc2)C1=O [SB-404321]	0	0	0	0	0	89	0	0	10	0
COc1cc(Nc2ccnc3ccc(C(F)(F)F)cc23)cc(OC)c1OC [GW577382]	7	1	0	15	4	0	0	8	0	0
Nc1nccc2scc(-c3ccc4c(c3)CCN4C(=O)Cc3ccccc3)c12 [GSK2576924]	10	6	17	24	48	6	0	0	1	1
Nc1n[nH]c2ncc(-c3ccccc3)cc12 [SB-517081]	3	0	0	0	0	19	0	0	0	0
COc1ccc(-c2cc3c(C)nc(N)nc3n([C@H]3CC[C@H](OCCO)CC3)c2=O)cn1	4	0	30	0	0	0	0	0	1	0
COc1cccc(C2=C(Nc3cccc(C(=O)O)c3)C(=O)NC2=O)c1 [SB-390770]	20	0	11	12	15	6	0	15	0	0
CCn1c(-c2ccoc2)nc2cnccc21 [SB-733887]	0	0	0	11	5	16	0	0	0	3
Nc1ncnc2c1ncn2-c1ccc(Cl)cc1 [AH2635]	0	0	0	12	0	10	0	0	0	3
COc1cc(Nc2nccc(N3CCC(NC(=O)C(C)c4ccc(Cl)cc4)C3)n2)cc(OC)c1OC (stereo not shown) [GSK1379757]	0	0	0	8	5	14	0	0	0	0
COC(=O)c1c(-c2ccccc2)c2cc(Br)ccc2c(=O)n1Cc1ccc(S(C)(=O)=O)cc1	9	0	0	19	0	4	2	1	0	11
Nc1nc(N)c2nc(-c3ccccc3)[nH]c2n1 [SKF-12778]	26	26	0	26	21	13	5	1	0	0
COc1cc2nccc(Nc3ccc(OCc4ccc(NC(C)=O)cc4)cc3)c2cc1OC.Cl [GW440135]	37	1	0	0	0	28	0	0	0	0
O=C(Nc1ccc2c(c1)OCO2)NC1CCN(c2ccnc(NCc3ccc(F)cc3)n2)CC1 [GSK1379859]	0	0	0	3	0	13	0	8	0	0
Cl.NS(=O)(=O)c1cccc(Nc2cc(-c3ccc(F)cc3)n[nH]2)c1 [GW824645]	1	0	0	0	0	0	0	0	19	14
Nc1ncnc2c1ncn2-c1cccc2ccccc12 [SKF-97184]	2	0	0	0	0	0	0	23	0	52
COc1cc2ncn(-c3cc(OCc4ccncc4Br)c(C(N)=O)s3)c2cc1OC [GW854278]	17	11	0	0	20	0	0	8	37	0
O=C(NCc1cccs1)c1cc(C(=O)c2c(Cl)cccc2Cl)c[nH]1 [GW823670]	0	0	0	0	3	0	0	0	0	50
CN(C)c1cc(-c2ccc3c(N)n[nH]c3c2)nc(N)n1 [GSK2219329]	0	0	0	9	7	0	0	0	0	0
CCS(=O)c1ccc(-c2coc3ccc(-c4nnc(C)o4)cc23)cc1 (stereo not shown)	0	0	0	5	4	0	7	4	8	17
COc1ccc(Nc2nccc(N3CCC(NS(=O)(=O)c4ccc(NC(C)=O)cc4)C3)n2)cc1 (stereo not shown) [GSK1379729]	13	2	11	21	15	49	1	0	0	0
Cc1cc(Nc2nc(-c3cccc(C)n3)nc3ccccc23)ccn1 [GW872411]	0	0	12	0	0	0	0	21	13	22
O=C(Nc1n[nH]c2nc(-c3ccccc3)c(Br)cc12)C1CC1 [SB-708998]	0	1	0	17	13	0	0	0	0	0
COc1cc2ncn(-c3cc(OCc4ccc(S(C)(=O)=O)cc4)c(C(N)=O)s3)c2cc1OC [GW869979]	0	26	0	0	0	0	31	0	10	0
Cc1ccc(-c2ccc3c(ccc4sc5c(c43)NC[C@@H](C)N=C5N(C)C)n2)cn1	0	0	0	0	0	0	0	0	5	0

SMILES	%Inh [1] [%]	%Inh [2] [%]	%Inh [3] [%]	%Inh [4] [%]	%Inh [5] [%]	%Inh [6] [%]	%Inh [7] [%]	%Inh [8] [%]	%Inh [9] [%]	%Inh [10] [%]
CC(C)(C)c1ccc(C(=O)Nc2cn3cc(-c4ccccc4)ccc3n2)cc1	7	0	33	5	0	12	0	0	19	0
Nc1n[nH]c2nnc(-c3ccccc3)c(-c3ccccc3)c12 [GW554060]	0	0	0	0	0	22	0	0	0	0
Fc1cccc(CSc2nnc(-c3ccc4c(c3)CCO4)o2)c1	0	8	0	0	0	25	16	0	20	5
Nc1nc(-c2ccccc2F)c(-c2ccnc3ccccc23)s1 [GW560459]	1	0	0	11	0	9	0	0	0	4
COc1ccc(CNC(=O)NC2CCN(c3ccnc(Nc4ccc(F)cc4)n3)C2)cc1 (stereo not shown) [GSK1379706]	0	0	0	3	2	24	2	0	0	4
Cc1nn2c(=O)cc(N3CCOCC3)nc2n1Cc1cccc(Cl)c1Cl [GSK2342769]	7	0	0	0	0	15	0	0	0	0
Cn1c(=O)c(F)c(Nc2ccc(I)cc2F)c2c(=O)n(OC[C@H](O)CO)cnc21	27	0	0	0	5	0	0	0	0	7
COc1cccc(C2=C(N(C)c3ccccc3)C(=O)NC2=O)c1 [SB-334865]	12	0	0	0	0	17	0	0	0	0
CCCC(=O)Nc1n[nH]c2ncc(-c3cccc4ccccc34)cc12 [SB-642057]	34	0	12	8	7	8	0	2	0	0
Cc1nnc(-c2ccc(C)c(-c3ccc(C(=O)O)cc3)c2)o1 [GW608005]	8	0	0	10	0	1	0	4	0	0
Cl.c1ccc(Cn2cnc3cc(Nc4ncnc5ccccc45)ccc32)cc1 [GW272142]	0	0	0	0	0	15	0	0	0	0
COc1cc(Nc2nccc(N3CCC(NC(=O)C4COc5ccccc5O4)C3)n2)cc(OC)c1OC (stereo not shown) [GSK1379761]	22	0	2	6	0	0	0	0	0	0
COC(=O)c1c(-c2ccccc2)c2cc(Br)ccc2c(=O)n1Cc1ccc(NC(=O)CCC(=O)O)cc1	38	0	0	0	0	16	4	7	6	0
O=C(Nc1n[nH]c2cc(-c3ccccc3F)ccc12)C1CC1 [SB-733371]	29	16	0	43	18	0	10	0	29	0
COc1ccc(-c2coc3ccc(-c4nnc(SCc5cccc(C#N)c5)o4)cc23)cc1	11	0	13	13	12	0	18	20	18	10
COc1ccc(-c2cc3c(C)nc(N)nc3n([C@H]3CC[C@H](O)CC3)c2=O)cn1	0	0	3	0	0	0	0	0	0	0
FC(F)(F)c1ccc(-c2ncn(CCCN3CCOCC3)c2-c2ccncc2)cc1 [SB-217780]	7	0	0	0	0	12	22	9	0	3
Nc1ncnc2c1ncn2-c1cccc(F)c1 [SKF-97560]	16	38	0	0	0	0	39	0	0	0
CCCNC(=O)Nc1ccc(Oc2ncnc3ccn(C)c23)cc1	6	7	0	0	0	7	0	6	6	0
COc1cc2ncn(-c3cc(OCc4ccncc4)c(C(N)=O)s3)c2cc1OC [GSK336313]	0	0	0	0	3	5	0	0	0	0
CCS(=O)(=O)c1ccc(OC)c(Nc2ncc(-c3ccc(F)cc3)o2)c1.Cl [GW591947]	22	0	0	5	0	1	0	0	0	0
CCC(=O)c1c(-c2ccccc2)c2cc(Cl)ccc2c(=O)n1Cc1cc(C(=O)NC2CC2)n(C)n1	23	0	30	0	0	8	0	13	0	0
